Measured values taken from the supplement of paper PMC5499739.
Whole data set: some 16,000 sequences, median “Z-score” near -0.37, cut for the highest 2% near 3.1. Only a selection was taken, and the highest values are over-represented in it overall.

The sequences below were run on RBM10 RRM1-ZnF-RRM2 (GST-tagged construct) (assay: RNAcompete 7-mer binding Z-score; higher = stronger binding preference).
Method: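 RNAcompete: 20 pmol GST-tagged RBM10 RNA-binding constructs were incubated with a designed RNA pool of about 241,000 sequences up to 41 nt (1.5 nmol) on glutathione beads for 30 min at 4 °C and washed. Bound RNAs were identified by microarray hybridisation. Each RNA 7-mer is scored by a one-sided Z-score of its enrichment, computed over probes that contain the 7-mer within longer pool sequences.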

Sequence | RNAcompete 7-mer binding Z-score
AGGUGGA | 3
GGAGAGG | 3.28
CAGGUAG | 2.68
AAAAAUU | -0.435
UAGGGAC | 2.24
AAAGGGG | 4.22
AGAGGCA | 0.421
GUCUCUC | -0.719
CUGGGGA | 1.32
AAAAAAA | -0.49
ACUAGAA | -0.187
GUGGUAU | 1.08
UGGGUGG | 4
GGGGGCA | 2.33
AGGGACG | 2.37
AUAGAGG | 1.79
UCCUUAA | -0.715
AAGGUAG | 3.82
UGGUAAG | 1.73
UGCUGCG | -0.34
GUGGGGG | 4.18
AGUGGAU | 2.33
UAGAUGG | 2.16
GCCAUGU | -0.632
UUAAAGC | -0.439

Sequence | RNAcompete 7-mer binding Z-score
UUUGGGG | 2.13
GGGGUCA | 3
UAUAGGG | 2.76
AGGUUUC | 0.184
UCGAGUU | -0.482
UGGGUGA | 3.5
AGGGUCU | 0.559
UAGUCCA | -0.683
AGGAGGC | 1.72
AAGGAGU | 3.12
GGUGGGA | 3.75
GUCGUCC | -0.377
AUAAUGG | 1.84
GGUUGGC | 2.03
UUUGCCG | -0.766
UAGCGGA | 1.01
AUGUGGG | 3.6
UACACCC | -0.77
CUGGGGU | 1.79
CGGAUGG | 1.87
AUGAGGG | 4.32
AUGUAAC | -0.147
CCGUUGG | 0.228
AAGGGGU | 4.33
AGGGAAC | 3.06

Sequence | RNAcompete 7-mer binding Z-score
GGUAAUU | 0.789
UAUCAAU | -0.46
UAUGAGG | 1.54
GGGGGGU | 3.13
CCCCCCA | -0.38
CACGGGA | 1.66
CGAGGCG | 1.5
UAUCACG | -0.435
GGCCGCC | -0.683
CGUGGAA | 1.29
GGAAGGC | 3.04
UGAUUCC | -0.668
GGGGGUC | 2.06
GACGGCG | 0.836
AUGCAUC | -0.362
GAGCGGC | 1.42
UCCCCAA | -0.639
GGGCUGC | 1.14
AAGAUAA | -0.0233
CGGGUUU | 1.01
GGUUAGU | 1.6
AGGGUAC | 2.7
UAUGUCC | -0.785
UGGAGGC | 2.16
UGGAAGG | 3.68

Sequence | RNAcompete 7-mer binding Z-score
GCAAGGG | 3.28
GAGGUAA | 2.53
CAUCCCU | -0.69
UGAAGGU | 2.14
UGUGGGC | 1.83
GGUUAGG | 4.22
AACUUUA | -0.679
AAAAUGG | 2.68
ACACAUG | -0.0962
AGGAGGA | 2.22
UGUAACU | -0.358
GGGAGGG | 4.06
AGAAGGG | 4.09
GAUGGAG | 3.16
GGAUAGC | 2.07
UCAGCUU | -0.905
GUUGCAU | -0.227
GCAGGGA | 2.94
GGUGGAG | 3.9
CAGUCUU | -0.857
CAUGGAA | 1.36
UGCGGUC | -0.00512
GGACGGC | 1.05
GGGGGCG | 2.58
AAGGGCA | 3.44

Sequence | RNAcompete 7-mer binding Z-score
UGGUUGA | 1.31
UGUCAGA | -0.402
UUCCUGA | -0.763
UCUAAUG | -0.577
AAUAGGU | 1.27
GAUGGGA | 3.8
CCAGCUA | -0.719
AGUAUAU | -0.351
AAGGUAA | 3.65
CAGGGAG | 3.08
AUCUUGG | -0.311
CUCAACA | -0.704
GGACAGA | 1.44
CGUAGGG | 2.3
AAAGGUU | 3.09
AUAGUGG | 1.69
UUCCAGA | -0.519
AGUGGAC | 1.44
GAGGGGC | 2.44
AGGGGGC | 1.4
ACGGAGG | 2.57
GGAAGGA | 4.61
GAGGAAG | 3.52
UAGAGGG | 3.16
UCCUGUA | -0.795

Sequence | RNAcompete 7-mer binding Z-score
AUGGGUG | 3.74
UACUCGC | -0.548
AGGAUAA | 1.21
GACCCCC | -0.551
AUAGGGG | 4.15
UGGUGGG | 4.04
CGGAAGG | 2.53
CGCAAAG | -0.22
GCAUUUA | -0.661
GGGAUGU | 2.88
UCAACGC | -0.584
CAUUUCU | -0.872
GUGGGUU | 2.54
CUCGAAG | -0.318
GGGGAUG | 3.68
AAGGAAC | 2.66
CGGGGUG | 3.36
CGUCUUU | -0.613
GAGUGGU | 2.52
AUCGGCG | 0.337
CAUCCCA | -0.486
AGUAUGC | 0.0204
UGGAACG | 1.92
AGUGUGG | 2.64
GUAUGGG | 4.06

Sequence | RNAcompete 7-mer binding Z-score
GGAUGGU | 3.73
UAGGCGG | 1.79
CAGGGUC | 1.42
CUGGCGG | 0.541
AAGGGCU | 1.39
UGGGGCC | 0.76
AGGCCUG | -0.632
GGAUCAA | 1.19
AGCAGGA | 2.45
UAAGGGC | 1.51
AGGUGGG | 3.44
UCGGGUU | 0.916
UCUUAUU | -0.803
AGUGGAA | 3.21
CGGUUGA | 0.876
AGGUAGG | 3.72
UGGGUAU | 2.2
UAAGGCU | 0.224
UCGUAAG | -0.326
UGGUGGA | 2.74
UAGGGUC | 2.16
CAAGGGG | 3.03
UUGGGGA | 2.27
GUGUUCA | -0.442
CAGGGUU | 2.05

Sequence | RNAcompete 7-mer binding Z-score
UGGGGAA | 3.58
GUUAGUG | 0.953
GGUGAGG | 4.3
CGGGUGU | 1.83
AUUAUCG | -0.402
GCGUGUG | 0.618
AACAGUG | 0.654
CACCCUG | -0.89
GGGUGGG | 4.11
UAAUACA | -0.391
CCGUAUC | -0.876
GCGGGGA | 3.23
AAUGGGA | 4.69
UAAGGUG | 2.07
AUGGAAC | 2.02
AAGGAGA | 3.18
CUAUGGG | 1.08
UGUAAAG | 0.257
CCUACAG | -0.752
AAUAGGG | 3.5
GGCGAGC | 1.87
UAGGGCA | 2.23
AUAUUAG | 0.0313
UUUGAUC | -0.719
UGGUGGU | 2.37

Sequence | RNAcompete 7-mer binding Z-score
AUGGAAA | 2.62
AGGUGGU | 2.19
UGGAGGU | 3.02
GGGAUGA | 3.59
CGCGAGG | 0.833
UGGGAAA | 2.49
GGGGGGA | 2.69
CUUUAUA | -0.752
GACAAGU | 0.148
GAAGUGU | 1.09
GUGGGGA | 4.25
UUACUGC | -0.799
UGGGUAG | 3.34
AGCAGGU | 1.74
GGAUUGC | 0.88
CGGAAGA | 0.862
CCGGACC | -0.712
AUUGGGU | 2.74
CACGUGC | -0.428
AGAAUGG | 3.51
CAGGGUA | 2.88
GGUGUCG | 1.21
GGCGGGC | 1.97
CGUGGGA | 2.39
CCGGGGG | 1.4

Sequence | RNAcompete 7-mer binding Z-score
UUACAUU | -0.686
UCGUGGG | 2.23
GUGGAAC | 1.73
AAGUCUU | -0.697
GCUGGGG | 2.46
UCAAUGG | 1.28
CGUAGAG | 0.636
GAAAGGU | 4.42
AUUGGUG | 1.84
UCUGUUA | -0.795
UUGGGAG | 2.51
AAAAGGG | 3.58
AUGGGAU | 3.25
CUUGGUC | -0.821
UAAGCAU | -0.555
CGGGUAU | 1.39
UGGAGUG | 2.72
CGGGAAC | 1.5
AGAAUGU | 0.184
GGCGGGA | 3.23
UGCAACC | -0.504
UGAGGGC | 2.22
AAACUUU | -0.752
CCCUCAG | -0.81
GGACUUG | 0.319

Sequence | RNAcompete 7-mer binding Z-score
GCUCGCA | -0.373
UAAGGGU | 3.54
UGUGGGG | 3.75
AGGGAUG | 4.22
GGAGGUA | 3.82
UUGUCAA | -0.741
AUAGGUG | 2.41
GAGGAAU | 1.71
UGUAGGA | 1.9
GAAUGGA | 3.56
GAACAGA | 0.745
CAUGGGU | 2.58
AAUAGGC | 0.924
AUGCUCA | -0.766
AAUAUAC | -0.26
UGGGUGU | 2.62
UAGGGAU | 2.48
GAAAAAG | 1.52
AGUGGGU | 3.35
UACGGGU | 2.02
AUUGGGG | 3.16
UGGGUAC | 2.59
AAGGGGC | 3.1
AUUCCCC | -0.613
CUUUCCG | -0.777

Sequence | RNAcompete 7-mer binding Z-score
UGAGAGG | 1.8
GCGGGAU | 2.38
UCUUAGC | -0.817
GGUGCCC | 0.0495
AAAUGUA | 0.0859
UGGGGCG | 2.66
GUAAAGU | 0.396
GGUGUGU | 1.42
GGCGAAA | 1.35
AGGUAGA | 2.42
GGGGGUG | 3.43
GGGUGGU | 4.19
AAAAUUU | -0.544
UAACGCU | -0.646
CGGUGUA | 0.873
CUGGGGC | 0.956
GAGGAUA | 2
UAGAGGU | 1.68
AUGGUGC | 0.789
CCACUCG | -0.73
GGAAAAA | 1.95
CGGUAAA | 0.352
UACUCUC | -0.734
CGAUUAA | -0.493
AGAGACC | -0.774

Sequence | RNAcompete 7-mer binding Z-score
GGGAUAG | 3.83
AAGCAGA | 0.672
UGGGGUA | 3.36
AGGGUAA | 4.77
CUUAAUC | -0.905
UGGAGGA | 2.95
CUAUCGA | -0.781
UAGGAAG | 1.94
AGAUAAG | 0.989
UCUGUGG | 0.199
CGAGGGU | 3.55
UAGGUAG | 2.27
UCUCGGA | -0.329
GAUUGGC | 0.927
GGGGAAU | 3.13
CCGGGUG | 1.62
CACUGAG | -0.209
UGGGGUG | 4.14
AGACAGG | 1.72
GAUAUGG | 3.32
CGAAGGA | 1.62
UUGGAAU | 0.57
GAAGGGA | 4.75
CGCGUGG | 1.41
UAAGGUU | 1.74

Sequence | RNAcompete 7-mer binding Z-score
GCUUUAA | -0.726
CGGAAUA | 0.65
CAAUAGG | 1.3
UAUGGGU | 2.81
UGCGACG | 0.13
CGGGAAG | 2.07
UUGGGAA | 1.92
CAAAUAG | -0.144
ACCCAGG | -0.173
GGGUAAG | 3.97
GAAAUCU | -0.46
GUUUUGU | 0.024
CGUAUGU | -0.337
GGAGCGG | 4.19
AGGCCCG | -0.759
UGAAUGG | 2.22
AGUUCCU | -0.77
GUGUGGU | 1.87
GGUAAAG | 3.35
AGCGGGA | 3.24
AUCCCUC | -0.759
ACGGGAA | 2.76
CGAGCGG | 3.33
AGGGAUU | 2.37
GUUGGGG | 3.69

Sequence | RNAcompete 7-mer binding Z-score
ACCUACA | -0.814
GUGGAAG | 3.47
AUGCUAU | -0.65
UAAGGAU | 1.55
AAAGGUC | 1.46
UCAAGCU | -0.621
ACGAAUA | -0.238
GUUGAGU | 0.57
UUCGGCU | -0.61
UUGUGGG | 2.44
UGGAGGG | 4.26
GCGUGAG | 1.01
GGGAACG | 3.86
GAGUGUU | 0.432
UAAAGGA | 1.64
ACGCAAC | -0.479
UUGAGCA | -0.165
GUCGCGU | -0.0124
GUUCACG | -0.355
GCGGGAA | 2.5
GGGGUGG | 4.09
GAUGGGC | 2.09
